NPC1 promoter act = activators of NPC1 promoter; 320,000 compounds, 2.4% hits; Huh7 NPC1 promoter luciferase reporter, 24 h; Potency, µM (top dose mostly 9.22 µM), without a hit: at the highest dose activation, most hits filed as activators; note: % of control where 0% means no effect; nearly all actives have a fitted effect of over 60% in size
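In 1536-well qHTS, Huh7 cells harboring an NPC1 promoter–luciferase construct received compound for 24 h; activation was quantified by luminescence following luciferase reagent addition.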
Rab9 prom act = activates the Rab9 promoter; Huh7 Rab9 promoter-luciferase reporter, luminescence, 24 h; Potency, µM (series often up to 9.22 µM), inactives show top-dose activation, negative = inhibition, usual class: activators; 320,000 compounds, 2.8% hits; AID 485297; note: % of control where 0% means no effect; nearly all actives have a fitted effect of over 60% in size
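Quantitative HTS format; Huh7 Rab9-luciferase reporter cells (1500/well) receive compound 2 h post-plating, incubate 24 h at 37 °C, then get luciferase reagent for 10 min before luminescence reading.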
ELG1 genotox = genotoxicity induction in ELG1-luciferase HEK293T cells | 330,000 compounds, 1.3% hits | HEK293T ELG1-luciferase reporter, luminescence, 16 h | Potency, µM (highest dose often 46 µM), for inactives: top-dose activity change, positive = activation, actives largely listed as activators | AID 504466; note: % of control where 0% means no effect; nearly all actives have a fitted effect of over 60% in size
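After overnight (16 hr) compound treatment at 37 °C, ELG1-luciferase HEK293T cells were lysed with ONE-Glo; luminescence quantified 30 min later at room temperature.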
ELG1 repair inh = ELG1-dependent DNA repair inhibition; 330,000 compounds, 2.3% hits; HEK293T ELG1-luciferase reporter, luminescence, 16 h; DNA damage induced by 5-fluorouridine; AID 504467; Potency, µM (doses to about 46.1 µM), without a hit: at the highest dose activity change, negative = inhibition, usual class: inhibitors; note: % is set by controls: 0 for no effect and ±100 for the full control effect; nearly all actives have a fitted effect of over 55% in size
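DMSO vehicle served as the neutral condition. Each well held 2,000 cells given 5-fluorouridine plus compound; after 16 hr at 37 °C/5% CO2, ONE-Glo was added and luciferase measured 30 min later.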
FLuc modulator = firefly luciferase modulation, counter-screen for miR-21 project. purified FLuc, Km substrates, luminescence inhibition. Potency, µM (highest dose often 57.5 µM), for inactives: at the top dose activity change, negative = inhibition, hits mostly inhibitors. 360,000 compounds, 6.9% hits;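 note: plate controls were vehicle for no effect and reference inhibitor for full effect; nearly all actives have a fitted effect of over 55% in size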
Target sequence (P08659 whole entry, looked up): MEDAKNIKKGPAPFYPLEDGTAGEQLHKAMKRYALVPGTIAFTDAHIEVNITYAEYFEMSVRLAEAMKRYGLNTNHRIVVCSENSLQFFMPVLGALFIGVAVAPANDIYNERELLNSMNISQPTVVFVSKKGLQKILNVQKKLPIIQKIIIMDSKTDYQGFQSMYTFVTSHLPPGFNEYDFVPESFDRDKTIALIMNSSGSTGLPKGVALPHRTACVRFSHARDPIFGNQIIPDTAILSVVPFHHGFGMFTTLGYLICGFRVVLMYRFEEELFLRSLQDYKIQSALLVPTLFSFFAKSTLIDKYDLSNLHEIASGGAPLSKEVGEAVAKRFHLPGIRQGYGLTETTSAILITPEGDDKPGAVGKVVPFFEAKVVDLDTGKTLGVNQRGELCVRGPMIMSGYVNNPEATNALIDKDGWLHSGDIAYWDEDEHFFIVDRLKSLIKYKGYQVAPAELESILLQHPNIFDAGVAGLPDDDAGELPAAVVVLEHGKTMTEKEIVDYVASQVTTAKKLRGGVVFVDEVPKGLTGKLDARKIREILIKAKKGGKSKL
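Purified P. pyralis luciferase (10nM final) with 10uM D-luciferin and 10uM ATP (Km levels) in 50mM Tris acetate pH 7.5, 10mM Mg acetate, 0.01% Tween-20, 0.05% BSA; qHTS 6-point titration, ~60 µM downward; luminescence read.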
SMN2 splice enh = SMN2 splice variant enhancement; HEK293 SMN2-luciferase splicing reporter, luminescence, 30-36 h; Potency, µM (highest dose often 46.1 µM), without a hit: at the highest dose activity change, positive = activation, actives largely listed as activators; 210,000 compounds, 2.8% hits; AID 1458; note: % of control where 0% means no effect; nearly all actives have a fitted effect of over 55% in size
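qHTS luciferase splicing reporter: luminescence rises when SMN2 exon 7 is included in transfected HEK293 cells. Compound exposure lasted 30-36 h at 37C, with 4.5 mM final sodium butyrate as control, followed by a ONE-Glo read.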
Numbers without * were called inactive; ? = inconclusive; . = no result shown; [ ] = remark or other dose. An excerpt weighted towards active compounds, which were near 9.3% of everything screened. Calls come from the whole dose curve; as a rule, active = well fitted curve in the direction sought with a large enough effect; inconclusive = small, poorly fitted or top-dose-only effect, or another doubt; inactive = no such curve, though single readings can be large; an effect the other way counts as inactive or inconclusive. Potency is the fitted concentration of half-maximal effect.

SMILES	NPC1 promoter act	Rab9 prom act	ELG1 genotox	ELG1 repair inh	FLuc modulator	SMN2 splice enh
CC(=O)Nc1ccc2c(c1)OCCOCCOc1cc(NC(C)=O)ccc1OCCO2	0.5%	7.6%	-5.6%	-4.1%	5.4%	.
Cc1[nH]c(SCC(=O)c2c(N)n(C)c(=O)n(C)c2=O)nc1Cc1ccccc1	.	.	4.9%	2.3%	.	.
COc1ccc(NC(=O)c2cccc(OC(F)F)c2)cc1Cl	3.55µM*	2.24µM*	5.8µM*	?	10.7µM*	?
Cc1cc(C(=O)OCC(=O)N2CCN(C(=O)c3ccco3)CC2)c(C)n1-c1ccc(F)cc1	-7.0%	-23.8%	-1.6%	?	-2.0%	-23.3%
CCN1CCN(CCCNC(=O)c2ccc3nc(Cc4ccc(OC)cc4)oc3c2)CC1	.	.	.	.	-3.3%	.
Fc1ccc(-n2nnc(-c3cnc4ccccc4c3)n2)cc1	?	0.1µM*	0.231µM*	?	0.135µM*	.
COc1ccc(-c2n[nH]c(=S)n2/N=C/C=C\c2ccccc2OC)cc1	0.5%	12.0%	3.7%	?	-3.4%	13.1%
COc1ccc(NC(=O)c2ccccc2-c2ccccc2C(=O)O)cc1	0.3%	-3.0%	-1.5%	4.2%	3.3%	.
O=C(c1ccc(Cn2c(=S)[nH]c3cc4c(cc3c2=O)OCO4)cc1)N1CCN(c2ncccn2)CC1	-7.3%	-2.3%	-14.6%	7.3µM*	-7.0%	-49.5%
CCCCCCOc1ccc(/C(N)=N/O)cc1	2.51µM*	1.58µM*	?	?	12µM*	25.6%
COC(=O)C1=C(C)NC(=O)/C1=C\c1cc(C)n(-c2ccccc2)c1C	20.5%	?	0.7%	8.1%	10.7µM*	151.7%
Cc1nn(-c2ccccc2)c(C)c1/C=N/NC(=O)CSc1nnc(SCc2ccccc2Cl)s1	?	25.9%	1.4%	?	6.75µM*	?
CCN=c1scc(-c2cccs2)n1/N=C/c1cc(OC)ccc1O	2µM*	?	?	?	2.39µM*	?
CCOC(=O)c1cc(-c2ccccc2)sc1NC(=O)c1ccc(OC)cc1	0.9%	-0.3%	-0.7%	11.3%	?	-22.1%
O=C(N/N=C/c1ccccc1)c1ccc(NC(=O)c2ccc(F)cc2)cc1	10.3%	?	0.3%	0.5%	0.8%	.
Cc1nn(-c2ccc3ccccc3c2)c(=O)c2ccccc12	2.4%	?	?	?	12µM*	.
CC(Sc1nc2scc(-c3ccccc3)c2c(=O)[nH]1)C(=O)NC(N)=O (stereo unspecified)	-4.9%	-3.5%	-0.4%	-2.0%	-1.4%	.
Cc1cc2oc(C(=O)N(Cc3ccco3)Cc3ccccc3Cl)c(C)c2cc1C	.	.	.	.	-8.4%	-18.0%
Cc1cc(C)n2nc(-c3ccccc3)cc2n1	?	3.16µM*	?	?	7.57µM*	.
Cc1c(C(=O)Nc2ccc(Cl)cc2)c2ccccn2c1CCc1ccncc1	?	?	2.8%	?	3.01µM*	-2.9%
COCCCNC(=S)N1CCN(c2ccc([N+](=O)[O-])cc2)CC1	0.6%	0.6%	-5.4%	?	3.6%	-36.2%
COc1ccc(CNC(=O)COC(=O)c2nc3nc(C)cc(C)n3n2)cc1	-2.6%	0.0%	-1.2%	2.9%	-1.6%	.
N/C(=N\OC(=O)C1CCCCC1)c1ccccn1	25.2%	18.6%	?	?	2.39µM*	11.7%
COc1ccc(CCNc2cc(N3CCN(C(=O)c4ccc(C)cc4)CC3)ccc2[N+](=O)[O-])cc1OC	-32.9%	-34.2%	-10.7%	2.06µM*	3.5%	-59.3%
C=CCOC(=O)C(=O)/C=C/c1ccc2c(c1)Cc1ccccc1-2	-0.7%	2.2%	7.3%	?	10.7µM*	.
CN1C(=O)S/C(=C/c2ccc(OCc3cccc(C(=O)O)c3)cc2)C1=O	0.398µM*	0.282µM*	?	?	2.69µM*	.
CCN(CC)S(=O)(=O)c1ccc(OC)c(NC(=O)/C=C/c2ccco2)c1	8.2%	0.3%	-6.9%	23.1µM*	-11.8%	.
O=[N+]([O-])c1ccc2nc(N3CCCC3)sc2c1	3.16µM*	3.55µM*	?	?	10.7µM*	.
O=C(NNc1ccc(C(F)(F)F)cc1[N+](=O)[O-])c1ccc(NS(=O)(=O)c2ccc(F)cc2)cc1	-5.4%	-2.5%	-13.0%	20.6µM*	-17.1%	-3.4%[1.84 µM]

High-throughput results deposited in PubChem BioAssay by National Center for Advancing Translational Sciences (NCATS).
